RE007 growth inh: less growth of the S. pombe RE007 Vpr strain. S. pombe RE007 Vpr strain, BacTiter-Glo ATP luminescence, 24 h. Potency, µM (doses to about 92.2 µM), inactives show at the highest dose activity change, negative = less growth, hits mostly inhibitors. 360,000 tested, 0.21% active. AID 651644; active = well fitted falling curve with a large enough effect; inconclusive = small, poorly fitted or top-dose-only effect; inactive = no such curve, though single readings can be large or run the other way; note: potency is the fitted concentration of half-maximal effect; % is set by controls: 0 for no effect and ±100 for the full control effect; nearly all actives have a fitted effect of over 50% in size
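Fission yeast strain RE007, carrying one chromosomally integrated HIV-1 vpr copy, was seeded at OD 0.01 in PMG+AL medium with 23 nL pinned compound. After 24 h at 30 °C and 99% humidity, viability was read by BacTiter-Glo luminescence.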
CHX counter: counter-screen for Shiga toxin inhibitors: cycloheximide protein synthesis inhibition. cell reporter, cycloheximide protein synthesis inhibition counterscreen. max response, %. 300,000 tested, 12% active. AID 2314; in the data active = max response mostly above about 13%, no sharp cut-off; inactive = mostly below about 14%; note: read at 38.3 µM for the half of the compounds with a filed dose; 0% is about no effect
TbPYK inhibitor: blocks Trypanosoma brucei pyruvate kinase; Q57TT1; TbPYK enzyme, Kinase-Glo Plus ATP luminescence, 45 min; Potency, µM (top dose mostly 76.8 µM), for inactives: at the highest dose activity, negative = inhibition, hits mostly inhibitors; 410,000 tested, 0.12% active; AID 624173; note: potency is the fitted concentration of half-maximal effect; % is set by controls: 0 for no effect and ±100 for the full control effect; nearly all actives have a fitted effect of over 50% in size
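Screened from lowest to highest concentration, compounds were pinned into TbPYK/substrate mixtures, and ADP (130 uM final) was added. Plates sat at room temperature for 45 min prior to Kinase-Glo Plus detection by luminescence.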
LmPK inhibitor: inhibitors of Leishmania mexicana pyruvate kinase; Potency, µM (highest dose often 57.5 µM), without a hit: top-dose activity change, negative = inhibition, usual class: inhibitors; 290,000 tested, 0.37% active; Q27686; purified LmPK, Kinase-Glo ATP luminescence, 1 h; note: potency is the fitted concentration of half-maximal effect; % is set by controls: 0 for no effect and ±100 for the full control effect
Target sequence (Q27686 whole entry, looked up): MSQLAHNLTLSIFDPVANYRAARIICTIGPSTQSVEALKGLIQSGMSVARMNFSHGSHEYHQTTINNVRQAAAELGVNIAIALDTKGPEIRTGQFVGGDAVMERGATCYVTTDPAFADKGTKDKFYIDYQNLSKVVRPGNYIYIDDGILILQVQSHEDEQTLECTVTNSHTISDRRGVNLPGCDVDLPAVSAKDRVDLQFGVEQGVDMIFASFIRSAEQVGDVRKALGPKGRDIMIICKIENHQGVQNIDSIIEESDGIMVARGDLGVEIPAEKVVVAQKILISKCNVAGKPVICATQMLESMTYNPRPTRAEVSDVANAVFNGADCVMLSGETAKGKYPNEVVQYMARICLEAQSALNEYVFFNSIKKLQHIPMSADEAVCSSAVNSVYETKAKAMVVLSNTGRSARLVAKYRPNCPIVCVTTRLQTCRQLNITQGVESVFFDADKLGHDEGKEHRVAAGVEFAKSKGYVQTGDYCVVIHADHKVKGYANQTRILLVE
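0.1 nM LmPK, 0.5 mM PEP, 0.1 mM ADP; 50 mM imidazole pH 7.2, 7 mM MgCl2, 50 mM KCl; 1 h RT. Kinase-Glo luminescence readout, normalized to no-enzyme (full inhibition) and uninhibited wells.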
Shiga toxin inh: inhibitors of Shiga toxin in Vero cells | AID 2315 | inhibition, % at 38.7 µM | Vero cells, Shiga toxin protein synthesis inhibition reporter | 290,000 tested, 9.2% active; in the data active = inhibition mostly above about 28%, no sharp cut-off; inactive = mostly below about 43%; note: 0% is about no effect
FBPA Giardia inh: blocks Giardia fructose-bisphosphate aldolase activity; A8B2U2; purified Giardia FBPA; Potency, µM (top dose mostly 59.6 µM), without a hit: top-dose activity, negative = inhibition, usual class: inhibitors; 290,000 tested, 0.71% active; AID 2451; note: potency is the fitted concentration of half-maximal effect; % is set by controls: 0 for no effect and ±100 for the full control effect; nearly all actives have a fitted effect of over 55% in size
Target sequence (A8B2U2 whole entry, looked up): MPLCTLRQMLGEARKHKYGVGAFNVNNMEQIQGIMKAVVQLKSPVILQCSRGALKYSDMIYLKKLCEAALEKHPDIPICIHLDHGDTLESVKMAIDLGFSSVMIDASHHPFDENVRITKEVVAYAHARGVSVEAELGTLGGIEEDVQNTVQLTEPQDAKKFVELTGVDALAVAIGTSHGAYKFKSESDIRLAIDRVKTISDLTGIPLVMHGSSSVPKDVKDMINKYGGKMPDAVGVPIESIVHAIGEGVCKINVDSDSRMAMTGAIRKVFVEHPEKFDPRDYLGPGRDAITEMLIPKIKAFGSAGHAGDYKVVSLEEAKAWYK
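40 nM FBPA preincubated 10 min at RT with compound (up to 57.5 uM final), then substrate plus GAPDH/TPI/NAD/arsenate coupling and diaphorase/resazurin added. Fluorescence read after 20 min at RT, 525/598 nm.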
The depositor's hits bear a star; i = inactive; ? = inconclusive; · = no result given; + = active, no number; [ ] = remark or other dose. The sample as a whole holds a higher share of hits than the screen did. Unless noted, calls come from the whole dose curve; as a rule, active = well fitted curve in the direction sought with a large enough effect; inconclusive = small, poorly fitted or top-dose-only effect, or another doubt; inactive = no such curve, though single readings can be large; an effect the other way counts as inactive or inconclusive.

SMILES | RE007 growth inh | CHX counter | TbPYK inhibitor | LmPK inhibitor | Shiga toxin inh | FBPA Giardia inh
Cc1cc(=O)oc2c3c(cc(OCC(=O)NCc4ccco4)c12)OC(C)(C)CC3 | -12.4% | 30.2* | -0.8% | 5.4% | 33.2* | -0.2%
Cc1sc2c(c1C)CN(Cc1ccncc1)CN2C(=O)c1ccco1 | -14.9% | 41.3* | -7.1% | -3.1% | 64.1* | -6.8%
O=C1c2ccccc2C(=O)N1CCc1nc(-c2ccncc2)no1 | 5.8%[3.69 µM] | -3.1 | · | 2.0% | -13.4 | -2.7%
O=C(Cn1ccc([N+](=O)[O-])n1)NCCc1c[nH]c2ccccc12 | -7.2% | 58.5* | 1.3% | 13.2% | 92.4* | -2.9%
COc1ccc(Cl)cc1NC(=O)c1cnc2sc(N3CCOCC3)nn2c1=O | · | · | -10.3% | · | · | ·
CC(=O)Nc1ccc(/C(C)=N/NC(=O)c2ccc(F)cc2)cc1 | -8.6% | 23.8* | 4.5% | -3.0% | + | 3.8%
Cc1ccc(N=Nc2c(C)[nH]n(-c3ccccc3)c2=O)c(C)c1 | -2.3% | -0.5 | -14.7% | -7.0% | 15.7 | -0.7%
CN(C(=O)c1cc(COc2c(F)cccc2F)on1)C1CCOC1 (stereo not given) | -0.3% | 30.0* | 2.1% | 0.9% | 31.5 | ·
O=C(C=Cc1ccc2c(c1)OCO2)c1ccccc1 | ? | · | -11.9% | · | · | ·
CC(NC(=O)c1cc(-c2ccccn2)nc2ccc(Cl)cc12)C1CCCO1 (stereo not given) | -6.2% | 8.7 | -9.3% | -7.7% | -31.1 | ·
CCC1Sc2ccc(S(=O)(=O)CCC(=O)N3CCc4ccccc43)cc2NC1=O (stereo not given) | 9.1% | -3.3 | -2.7% | -2.2% | 20.1 | ·
Cc1ccc(S(=O)(=O)Nc2cccc(-c3cn4ccsc4n3)c2)cc1 | 32.4% | 9.6* | 1.0% | -0.5% | -3.6 | 0.6%
CC(C)=CC(=O)Nc1ccc(Br)cc1 | -5.3% | 57.8* | -5.6% | -11.2% | 73.8* | -26.9%
O=C1CCCCCN1CSc1nc2ccccc2s1 | -9.1% | -2.8 | 5.7% | -0.6% | -3.5 | ?
CCNc1nc(Cl)nc(NC2CCCCC2)n1 | 7.2% | 21.3* | 3.0% | 0.6% | · | -0.6%
O=C(/C=C/Sc1ccc(C(F)(F)F)cn1)c1ccccc1 | 2.0% | 22.2* | -2.0% | -12.4% | 35.5 | 8.4%
CC1(O)/C=C\C=C(\CO)C2CC(C)(C)C2(O)CC1 (stereo not given) | · | · | · | · | · | 5.3%
CSc1ccccc1NC(=O)Nc1cccc2ccccc12 | 14.5% | 8.7 | 6.9% | -2.0% | -6.1 | ·
N#C/C(C(=O)c1ccccc1)=C1/CCCN1 | 19.1% | 19.3 | -1.3% | 2.2% | 51.5 | 3.9%
COC(=O)[C@@]1(Cc2ccccc2)[C@H]2c3cc(C(=O)N4CCCC4)n(CCO)c3C[C@H]2CN1C(=O)c1ccccc1 | · | · | · | · | · | -2.5%
Cc1nc(Cl)sc1C(=O)Nc1ccc(F)cc1 | 10.4% | · | -0.5% | · | · | ·
COc1ccc(Cc2nc3ccc(C(=O)N(C)CC4COCCO4)cc3o2)cc1 (stereo not given) | 4.1% | 39.3* | 1.7% | -5.2% | 71.6* | -1.7%
Cn1nc(-c2ccccc2)cc1NC(=O)CCCC(=O)O | 2.5% | 0.8 | 2.1% | 0.4% | 4.4 | 6.2%
CCOC(=O)c1cccc(NC(=O)CC2C(=O)N(c3ccccc3)C(=O)N2Cc2ccco2)c1 (stereo not given) | · | · | 4.3% | · | · | ·
CNC(=O)c1ccc(-c2nc(-c3ccccc3)cs2)cc1 | 9.9% | 32.5* | -3.9% | 4.0% | 43.1* | 2.5%
SMILES | RE007 growth inh | CHX counter | TbPYK inhibitor | LmPK inhibitor | Shiga toxin inh | FBPA Giardia inh
OC[C@@H](O)C(O)[C@H](O)[C@H](O)CO (stereo not given in full) | · | -8.3 | · | · | -2.7 | -5.8%
C=C(C)CSc1nc2c(cc1C#N)CCC2 | -8.4% | -1.3 | 1.3% | -21.9% | 5.1 | 1.8%
COc1ccc(NC(=O)c2cc(-c3cccc(OC)c3)on2)cc1 | -5.7% | 9.2 | 1.0% | -1.6%[11.5 µM] | 13.3 | 2.7%
CCOC(=O)C(O)C1CCc2c([nH]c3ccc(C)cc23)C1=O (stereo not given) | 2.8% | 25.1* | -1.6% | 1.1% | 49.8 | -7.7%
O=C(Nc1ccccc1F)Nc1ccccc1F | -15.6% | 34.6* | -14.5% | ? | 72.6* | -0.5%
O=C1/C(=C/c2ccc(Br)cc2)Oc2cc(O)ccc21 | -17.8% | 28.6* | -7.2% | 0.4% | 60.8* | -1.4%
COc1ccc(C(=O)/C=C/Nc2ccccn2)c(OC)c1 | ? | 52.0* | -2.5% | -8.8% | 57.3* | -1.3%
COc1ccc(Cc2nc3ccc(C(=O)N4CCCC4)cc3o2)cc1OC | -6.6% | 12.6 | -3.4% | 1.0% | 36.5* | -3.7%
CCOC(=O)c1nc(C)n(-c2cc(OC)c(Cl)cc2Cl)n1 | -3.6% | 46.1* | -0.6% | 9.9% | 41.1* | 3.0%
CCC(=O)N1N=C(c2cccs2)CC1c1ccc(C)cc1 (stereo not given) | 18.9% | 9.9 | -5.5% | -5.3% | -6.3 | -6.4%
O=C(CSc1ccccc1)N1CCN(C(=O)c2ccco2)CC1 | -1.1% | 7.8 | 7.5% | -1.7% | -3.9 | 2.7%
Cc1ccc(Cn2c(C)c(CNC3CCCCC3)c(C(=O)O)c2C)cc1 | · | · | -1.3% | · | · | ·
N#Cc1nc(NCCCCO)nc(Nc2ccccc2)n1 | · | · | · | · | · | 1.8%
CCc1ccc(C2c3c(oc4ccc(F)cc4c3=O)C(=O)N2c2nc(C)c(C(=O)OC)s2)cc1 (stereo not given) | · | · | 2.4% | · | · | ·
O=C(Nc1ccc(F)cc1F)c1cc2nc3c(c(C(F)(F)F)n2n1)CCCC3 | -2.3% | 26.2* | -7.5% | -0.6% | 24.1 | 4.7%
CSc1ncc2c(n1)-c1ccccc1N(Cc1ccc(Cl)cc1)S2(=O)=O | · | · | 0.9% | · | · | ·
COc1cccc(NC(=O)C(C)SCc2ccccc2)c1 (stereo not given) | -8.7% | 22.5* | 0.1% | 1.4% | 44.3* | -2.0%
CN(C)C=NC1=NN(c2cccc(C(F)(F)F)c2)CC1 | -3.1% | 43.0* | -10.4% | -2.5% | 43.5* | 13.4%
CCc1ccc(NC(=O)c2ccc(CN3CC(=O)N4CCCCC4C3=O)cc2)cc1 (stereo not given) | · | · | -2.5% | · | · | ·
CCc1cccc(C)c1NS(=O)(=O)c1ccc2c(c1)NC(=O)C(C)C(=O)N2 (stereo not given) | · | · | 7.6%[15.4 µM] | · | · | ·
N#Cc1ccc(NC(=O)Nc2ccc(Cl)cc2)cc1 | 3.1% | 38.2* | -1.9% | 1.2% | 60.6* | -6.2%
CS(=O)(=O)c1ccc(C(=O)OCc2nnc(-c3ccccc3)o2)cc1[N+](=O)[O-] | 32.9% | 24.6* | 4.7% | 2.1% | 21.0 | -1.2%
Cc1ccc(/C=N/Nc2ccc(Cl)c(C(=O)O)c2)s1 | -20.1% | 103.6* | -11.3% | 2.0% | 149.7* | 8.0%
Cn1cc(C(=O)N/N=C/C(Br)=C/c2ccccc2)ccc1=O | 6.1% | 1.8 | -8.4% | 1.4% | 14.9 | -6.9%
O=C(Nc1ccccc1-c1ccccc1)c1cccc([N+](=O)[O-])c1 | -11.0% | 30.8* | -17.6% | 2.2% | 121.7* | -2.4%
COc1ccc(-c2ccc(-c3nnc(-c4ccncc4)o3)cc2)cc1 | · | -3.2 | · | 0.9% | -4.7 | 5.1%
C=CCOC(=O)C(C(C)=O)C(NC(=O)OC)c1cccc(C(F)(F)F)c1 (stereo not given) | · | · | · | · | · | 4.5%[12.9 µM]
NS(=O)(=O)c1ccc(N/N=C/c2ccc3c(c2)OCO3)c([N+](=O)[O-])c1 | 0.3% | 11.6 | 1.4% | -9.6% | 7.2 | 0.5%
Cc1ccc(NC(=S)N(N)CCO)cc1 | -0.1% | 22.0 | -1.5% | 9.3% | 42.8* | -27.8%

Assay outcomes as filed in PubChem.
